According to the supplement of paper PMC11732987, “Enantioselective OTUD7B fragment discovery through chemoproteomics screening and high-throughput optimisation” (Communications Chemistry, 2025):

Tests used:
Assay in all cases: log2 ratio of Biotin-Ahx-Ub-VS probe labelling (fragment/DMSO); higher = less target engagement (more negative = stronger competition), active = hit call of the paper (q ≤ 0.05, log2 ratio ≤ -1)
Conditions in all cases: compound concentration: 200 uM; treatment time: 3 h
USP42 = molecular target: T1, USP42 (UniProt Q9H9J4)
T1 sequence (whole entry): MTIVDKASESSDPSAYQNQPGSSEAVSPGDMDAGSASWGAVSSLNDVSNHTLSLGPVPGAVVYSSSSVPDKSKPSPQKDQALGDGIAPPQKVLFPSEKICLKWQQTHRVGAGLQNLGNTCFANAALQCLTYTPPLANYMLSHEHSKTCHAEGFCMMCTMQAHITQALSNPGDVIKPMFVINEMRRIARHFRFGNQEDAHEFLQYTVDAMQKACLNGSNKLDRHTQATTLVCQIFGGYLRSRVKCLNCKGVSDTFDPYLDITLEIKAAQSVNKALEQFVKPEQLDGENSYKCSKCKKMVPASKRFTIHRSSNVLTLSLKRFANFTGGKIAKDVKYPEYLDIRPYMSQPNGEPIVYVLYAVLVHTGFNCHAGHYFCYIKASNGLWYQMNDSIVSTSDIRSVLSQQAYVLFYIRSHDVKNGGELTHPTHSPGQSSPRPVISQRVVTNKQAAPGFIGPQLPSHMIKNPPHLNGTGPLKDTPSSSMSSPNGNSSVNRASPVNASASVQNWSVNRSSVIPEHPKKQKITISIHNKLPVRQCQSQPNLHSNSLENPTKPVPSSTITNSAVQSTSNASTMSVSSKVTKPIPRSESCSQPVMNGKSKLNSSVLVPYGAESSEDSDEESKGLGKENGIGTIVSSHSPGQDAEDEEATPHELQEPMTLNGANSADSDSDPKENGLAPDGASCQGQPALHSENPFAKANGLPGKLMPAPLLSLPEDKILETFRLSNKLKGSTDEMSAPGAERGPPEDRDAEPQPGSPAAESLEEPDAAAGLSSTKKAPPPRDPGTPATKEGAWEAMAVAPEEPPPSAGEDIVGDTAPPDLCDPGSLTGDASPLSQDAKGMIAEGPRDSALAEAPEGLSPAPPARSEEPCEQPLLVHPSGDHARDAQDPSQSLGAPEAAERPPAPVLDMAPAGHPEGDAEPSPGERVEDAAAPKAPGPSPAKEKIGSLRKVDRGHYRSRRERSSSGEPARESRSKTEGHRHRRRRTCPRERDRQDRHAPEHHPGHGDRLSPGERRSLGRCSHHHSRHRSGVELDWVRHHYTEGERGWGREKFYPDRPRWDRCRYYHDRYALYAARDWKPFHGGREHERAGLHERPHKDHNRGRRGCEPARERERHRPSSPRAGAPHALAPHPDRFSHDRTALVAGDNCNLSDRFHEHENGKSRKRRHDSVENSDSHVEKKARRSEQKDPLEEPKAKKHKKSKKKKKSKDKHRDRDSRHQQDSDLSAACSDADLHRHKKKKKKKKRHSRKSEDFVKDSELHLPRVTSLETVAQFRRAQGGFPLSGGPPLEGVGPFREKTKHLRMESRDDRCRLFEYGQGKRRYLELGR
How it was run: (§1)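 Average log2 ratios of fragment over vehicle were obtained by unpaired t-test from global-median-normalised Spectronaut label-free quantities. Proteins with ≥2 unique peptides were included. HEK293T lysate (495 µg per sample) was treated in triplicate with fragment at 200 µM or vehicle for 3 h, then with Biotin-Ahx-Ub-VS at 0.5 µM final for 1 h, and labelled DUBs were NeutrAvidin-enriched and run by diaPASEF LC-MS/MS.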

USP46 = USP46 (UniProt P62068)
Chain of USP46 (P62068 whole entry): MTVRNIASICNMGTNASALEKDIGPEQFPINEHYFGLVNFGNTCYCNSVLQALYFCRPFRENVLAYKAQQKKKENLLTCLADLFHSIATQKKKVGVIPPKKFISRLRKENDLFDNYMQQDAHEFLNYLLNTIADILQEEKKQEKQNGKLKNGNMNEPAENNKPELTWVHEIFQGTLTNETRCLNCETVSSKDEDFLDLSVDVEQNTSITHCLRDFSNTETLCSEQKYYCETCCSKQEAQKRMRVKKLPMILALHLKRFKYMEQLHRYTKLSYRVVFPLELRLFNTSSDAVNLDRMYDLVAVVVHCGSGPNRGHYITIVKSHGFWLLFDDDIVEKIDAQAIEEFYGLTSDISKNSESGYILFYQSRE
How it was run: as §1

USP47 = molecular target: T2, USP47 (UniProt Q96K76)
T2 sequence (whole entry): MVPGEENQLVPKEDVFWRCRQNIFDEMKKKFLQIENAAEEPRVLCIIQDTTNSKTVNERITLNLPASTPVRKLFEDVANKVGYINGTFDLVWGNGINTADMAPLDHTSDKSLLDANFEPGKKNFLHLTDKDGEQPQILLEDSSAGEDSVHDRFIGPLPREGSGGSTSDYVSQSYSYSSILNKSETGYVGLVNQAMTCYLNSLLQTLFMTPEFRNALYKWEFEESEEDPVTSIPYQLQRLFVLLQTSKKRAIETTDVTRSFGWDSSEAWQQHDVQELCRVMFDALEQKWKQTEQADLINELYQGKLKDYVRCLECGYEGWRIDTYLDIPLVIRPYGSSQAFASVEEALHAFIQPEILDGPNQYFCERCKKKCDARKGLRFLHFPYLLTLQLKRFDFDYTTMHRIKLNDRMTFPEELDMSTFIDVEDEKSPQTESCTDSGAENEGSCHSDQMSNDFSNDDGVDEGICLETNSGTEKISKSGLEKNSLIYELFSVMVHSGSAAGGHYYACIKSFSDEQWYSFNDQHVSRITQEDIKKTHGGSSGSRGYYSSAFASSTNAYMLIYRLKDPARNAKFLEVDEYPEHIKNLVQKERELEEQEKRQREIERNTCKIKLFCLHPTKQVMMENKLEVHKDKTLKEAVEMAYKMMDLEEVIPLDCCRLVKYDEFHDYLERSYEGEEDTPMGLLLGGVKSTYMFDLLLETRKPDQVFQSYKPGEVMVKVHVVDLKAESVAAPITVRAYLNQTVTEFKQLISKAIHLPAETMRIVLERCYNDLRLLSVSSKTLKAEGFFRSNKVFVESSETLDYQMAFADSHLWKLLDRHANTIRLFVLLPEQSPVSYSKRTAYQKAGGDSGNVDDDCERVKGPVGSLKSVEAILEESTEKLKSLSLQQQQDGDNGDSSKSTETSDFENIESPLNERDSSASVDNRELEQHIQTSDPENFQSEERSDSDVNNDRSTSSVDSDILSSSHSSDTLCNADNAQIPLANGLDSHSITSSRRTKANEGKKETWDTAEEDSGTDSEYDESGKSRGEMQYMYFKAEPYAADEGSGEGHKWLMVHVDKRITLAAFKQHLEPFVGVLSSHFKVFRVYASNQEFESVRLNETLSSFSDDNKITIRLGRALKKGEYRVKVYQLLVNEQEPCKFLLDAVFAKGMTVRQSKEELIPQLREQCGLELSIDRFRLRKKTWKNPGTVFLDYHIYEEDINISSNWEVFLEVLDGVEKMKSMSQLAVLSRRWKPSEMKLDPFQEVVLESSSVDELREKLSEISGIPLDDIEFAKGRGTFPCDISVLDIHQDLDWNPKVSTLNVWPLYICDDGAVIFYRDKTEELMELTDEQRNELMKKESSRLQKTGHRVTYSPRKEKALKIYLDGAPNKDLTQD
How it was run: as §1

USP48 = molecular target: T3, USP48 (UniProt Q86UV5)
T3 sequence (whole entry): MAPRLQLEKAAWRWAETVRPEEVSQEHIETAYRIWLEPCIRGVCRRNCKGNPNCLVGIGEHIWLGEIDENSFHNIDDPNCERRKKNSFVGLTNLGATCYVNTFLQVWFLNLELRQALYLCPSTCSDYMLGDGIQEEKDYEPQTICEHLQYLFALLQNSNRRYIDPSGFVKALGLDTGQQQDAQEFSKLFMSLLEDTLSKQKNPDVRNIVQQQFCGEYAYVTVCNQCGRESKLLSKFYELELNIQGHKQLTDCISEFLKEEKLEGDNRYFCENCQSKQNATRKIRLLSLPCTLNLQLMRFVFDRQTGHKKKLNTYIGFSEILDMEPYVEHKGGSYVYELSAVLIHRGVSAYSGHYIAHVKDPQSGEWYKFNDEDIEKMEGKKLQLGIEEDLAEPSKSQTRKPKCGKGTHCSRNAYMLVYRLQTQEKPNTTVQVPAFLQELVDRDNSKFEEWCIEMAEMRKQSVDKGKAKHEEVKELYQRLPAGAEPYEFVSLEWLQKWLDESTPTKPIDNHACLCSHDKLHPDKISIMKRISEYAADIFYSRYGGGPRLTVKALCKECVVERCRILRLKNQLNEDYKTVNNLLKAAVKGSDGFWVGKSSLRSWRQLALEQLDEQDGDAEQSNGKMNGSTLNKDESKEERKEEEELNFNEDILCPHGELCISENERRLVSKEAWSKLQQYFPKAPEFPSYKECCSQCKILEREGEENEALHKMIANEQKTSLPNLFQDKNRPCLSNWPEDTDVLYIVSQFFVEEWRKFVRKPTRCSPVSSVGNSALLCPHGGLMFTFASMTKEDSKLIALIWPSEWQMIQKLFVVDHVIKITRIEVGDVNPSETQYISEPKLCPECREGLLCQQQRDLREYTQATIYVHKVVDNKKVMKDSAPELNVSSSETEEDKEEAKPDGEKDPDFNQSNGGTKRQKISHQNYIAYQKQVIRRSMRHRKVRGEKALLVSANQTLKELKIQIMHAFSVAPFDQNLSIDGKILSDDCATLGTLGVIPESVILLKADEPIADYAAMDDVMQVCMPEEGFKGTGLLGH
How it was run: as §1

USP5 = molecular target: T4, USP5 (UniProt P45974)
T4 sequence (whole entry): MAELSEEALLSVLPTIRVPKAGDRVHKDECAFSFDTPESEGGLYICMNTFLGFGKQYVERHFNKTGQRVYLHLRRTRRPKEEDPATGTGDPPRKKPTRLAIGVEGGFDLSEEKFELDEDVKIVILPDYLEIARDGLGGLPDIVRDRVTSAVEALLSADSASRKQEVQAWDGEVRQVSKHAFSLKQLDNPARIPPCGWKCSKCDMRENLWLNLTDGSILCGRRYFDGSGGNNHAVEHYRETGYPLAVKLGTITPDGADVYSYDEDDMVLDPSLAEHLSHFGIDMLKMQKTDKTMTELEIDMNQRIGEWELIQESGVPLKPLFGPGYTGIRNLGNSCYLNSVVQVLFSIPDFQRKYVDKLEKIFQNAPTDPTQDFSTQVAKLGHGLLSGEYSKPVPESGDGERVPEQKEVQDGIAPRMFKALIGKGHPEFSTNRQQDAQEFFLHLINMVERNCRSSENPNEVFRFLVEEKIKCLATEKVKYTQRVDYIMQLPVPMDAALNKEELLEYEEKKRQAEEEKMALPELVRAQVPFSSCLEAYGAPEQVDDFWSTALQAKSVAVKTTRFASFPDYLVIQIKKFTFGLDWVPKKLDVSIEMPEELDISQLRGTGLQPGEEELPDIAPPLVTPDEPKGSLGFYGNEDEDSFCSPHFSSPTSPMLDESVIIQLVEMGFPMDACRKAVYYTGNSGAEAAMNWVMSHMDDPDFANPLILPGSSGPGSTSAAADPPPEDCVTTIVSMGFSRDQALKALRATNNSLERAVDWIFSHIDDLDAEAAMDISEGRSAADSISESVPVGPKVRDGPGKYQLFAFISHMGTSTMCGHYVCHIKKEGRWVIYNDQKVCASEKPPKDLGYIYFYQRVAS
How it was run: as §1

USP54 = USP54 (UniProt Q70EL1)
How it was run: as §1

USP7 = USP7 (UniProt Q93009)
Chain of USP7 (Q93009 whole entry, looked up): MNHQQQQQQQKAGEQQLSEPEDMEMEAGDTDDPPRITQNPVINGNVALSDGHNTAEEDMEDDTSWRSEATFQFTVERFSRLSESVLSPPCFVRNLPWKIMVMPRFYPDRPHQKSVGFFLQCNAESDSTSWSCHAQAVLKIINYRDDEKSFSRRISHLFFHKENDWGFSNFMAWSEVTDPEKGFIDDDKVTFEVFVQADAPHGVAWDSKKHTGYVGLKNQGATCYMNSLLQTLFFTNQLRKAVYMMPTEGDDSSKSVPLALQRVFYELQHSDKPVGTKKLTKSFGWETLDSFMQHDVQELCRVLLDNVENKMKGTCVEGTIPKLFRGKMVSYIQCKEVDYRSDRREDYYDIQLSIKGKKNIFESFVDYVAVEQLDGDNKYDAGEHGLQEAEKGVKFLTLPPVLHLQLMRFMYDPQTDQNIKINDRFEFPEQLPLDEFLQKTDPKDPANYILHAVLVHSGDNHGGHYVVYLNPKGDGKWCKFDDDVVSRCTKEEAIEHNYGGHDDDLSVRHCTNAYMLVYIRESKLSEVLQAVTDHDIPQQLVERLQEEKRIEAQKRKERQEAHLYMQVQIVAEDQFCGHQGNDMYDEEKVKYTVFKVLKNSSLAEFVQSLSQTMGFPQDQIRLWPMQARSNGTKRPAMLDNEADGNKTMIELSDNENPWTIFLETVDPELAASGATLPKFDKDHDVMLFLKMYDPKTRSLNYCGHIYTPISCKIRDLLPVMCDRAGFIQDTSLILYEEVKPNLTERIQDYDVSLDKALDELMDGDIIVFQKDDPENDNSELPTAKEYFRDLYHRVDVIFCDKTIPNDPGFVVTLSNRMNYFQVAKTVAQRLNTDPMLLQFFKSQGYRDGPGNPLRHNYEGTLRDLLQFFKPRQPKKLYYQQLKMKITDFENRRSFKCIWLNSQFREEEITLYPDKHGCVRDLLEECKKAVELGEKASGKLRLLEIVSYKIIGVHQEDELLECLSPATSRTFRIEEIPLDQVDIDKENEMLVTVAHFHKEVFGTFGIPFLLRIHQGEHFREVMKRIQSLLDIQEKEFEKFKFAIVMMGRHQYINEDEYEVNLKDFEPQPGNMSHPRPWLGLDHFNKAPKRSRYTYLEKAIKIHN
How it was run: as §1

USP8 = molecular target: T5, USP8 (UniProt P40818)
T5 sequence (whole entry): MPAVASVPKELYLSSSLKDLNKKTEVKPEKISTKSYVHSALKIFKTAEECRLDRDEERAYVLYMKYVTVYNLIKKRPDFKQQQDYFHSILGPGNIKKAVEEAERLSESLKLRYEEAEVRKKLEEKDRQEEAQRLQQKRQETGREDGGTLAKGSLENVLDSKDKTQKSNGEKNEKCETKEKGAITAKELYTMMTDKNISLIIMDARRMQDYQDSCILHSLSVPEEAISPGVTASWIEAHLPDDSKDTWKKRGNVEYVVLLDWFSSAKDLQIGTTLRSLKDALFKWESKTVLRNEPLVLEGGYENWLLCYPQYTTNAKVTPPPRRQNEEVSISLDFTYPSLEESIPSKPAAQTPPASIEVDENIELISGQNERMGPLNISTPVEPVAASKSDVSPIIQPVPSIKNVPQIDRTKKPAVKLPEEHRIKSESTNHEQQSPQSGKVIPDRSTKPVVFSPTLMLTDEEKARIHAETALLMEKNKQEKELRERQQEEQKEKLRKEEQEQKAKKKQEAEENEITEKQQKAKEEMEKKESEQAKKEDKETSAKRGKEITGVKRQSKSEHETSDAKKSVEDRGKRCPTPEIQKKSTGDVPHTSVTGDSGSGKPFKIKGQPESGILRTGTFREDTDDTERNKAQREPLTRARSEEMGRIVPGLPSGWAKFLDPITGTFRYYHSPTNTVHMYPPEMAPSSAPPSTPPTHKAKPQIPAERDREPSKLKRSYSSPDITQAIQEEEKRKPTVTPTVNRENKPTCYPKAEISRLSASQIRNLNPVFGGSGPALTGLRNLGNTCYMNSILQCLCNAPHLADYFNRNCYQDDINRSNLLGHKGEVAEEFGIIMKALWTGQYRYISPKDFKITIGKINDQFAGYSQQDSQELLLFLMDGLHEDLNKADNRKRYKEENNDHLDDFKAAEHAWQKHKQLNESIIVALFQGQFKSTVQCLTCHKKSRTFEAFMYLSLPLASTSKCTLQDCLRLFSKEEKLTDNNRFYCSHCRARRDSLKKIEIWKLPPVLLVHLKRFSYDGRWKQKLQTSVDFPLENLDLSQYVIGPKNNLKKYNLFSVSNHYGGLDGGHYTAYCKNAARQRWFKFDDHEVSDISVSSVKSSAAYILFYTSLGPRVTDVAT
How it was run: as §1

USP9X = USP9X (UniProt Q93008)
Chain of USP9X (Q93008 whole entry): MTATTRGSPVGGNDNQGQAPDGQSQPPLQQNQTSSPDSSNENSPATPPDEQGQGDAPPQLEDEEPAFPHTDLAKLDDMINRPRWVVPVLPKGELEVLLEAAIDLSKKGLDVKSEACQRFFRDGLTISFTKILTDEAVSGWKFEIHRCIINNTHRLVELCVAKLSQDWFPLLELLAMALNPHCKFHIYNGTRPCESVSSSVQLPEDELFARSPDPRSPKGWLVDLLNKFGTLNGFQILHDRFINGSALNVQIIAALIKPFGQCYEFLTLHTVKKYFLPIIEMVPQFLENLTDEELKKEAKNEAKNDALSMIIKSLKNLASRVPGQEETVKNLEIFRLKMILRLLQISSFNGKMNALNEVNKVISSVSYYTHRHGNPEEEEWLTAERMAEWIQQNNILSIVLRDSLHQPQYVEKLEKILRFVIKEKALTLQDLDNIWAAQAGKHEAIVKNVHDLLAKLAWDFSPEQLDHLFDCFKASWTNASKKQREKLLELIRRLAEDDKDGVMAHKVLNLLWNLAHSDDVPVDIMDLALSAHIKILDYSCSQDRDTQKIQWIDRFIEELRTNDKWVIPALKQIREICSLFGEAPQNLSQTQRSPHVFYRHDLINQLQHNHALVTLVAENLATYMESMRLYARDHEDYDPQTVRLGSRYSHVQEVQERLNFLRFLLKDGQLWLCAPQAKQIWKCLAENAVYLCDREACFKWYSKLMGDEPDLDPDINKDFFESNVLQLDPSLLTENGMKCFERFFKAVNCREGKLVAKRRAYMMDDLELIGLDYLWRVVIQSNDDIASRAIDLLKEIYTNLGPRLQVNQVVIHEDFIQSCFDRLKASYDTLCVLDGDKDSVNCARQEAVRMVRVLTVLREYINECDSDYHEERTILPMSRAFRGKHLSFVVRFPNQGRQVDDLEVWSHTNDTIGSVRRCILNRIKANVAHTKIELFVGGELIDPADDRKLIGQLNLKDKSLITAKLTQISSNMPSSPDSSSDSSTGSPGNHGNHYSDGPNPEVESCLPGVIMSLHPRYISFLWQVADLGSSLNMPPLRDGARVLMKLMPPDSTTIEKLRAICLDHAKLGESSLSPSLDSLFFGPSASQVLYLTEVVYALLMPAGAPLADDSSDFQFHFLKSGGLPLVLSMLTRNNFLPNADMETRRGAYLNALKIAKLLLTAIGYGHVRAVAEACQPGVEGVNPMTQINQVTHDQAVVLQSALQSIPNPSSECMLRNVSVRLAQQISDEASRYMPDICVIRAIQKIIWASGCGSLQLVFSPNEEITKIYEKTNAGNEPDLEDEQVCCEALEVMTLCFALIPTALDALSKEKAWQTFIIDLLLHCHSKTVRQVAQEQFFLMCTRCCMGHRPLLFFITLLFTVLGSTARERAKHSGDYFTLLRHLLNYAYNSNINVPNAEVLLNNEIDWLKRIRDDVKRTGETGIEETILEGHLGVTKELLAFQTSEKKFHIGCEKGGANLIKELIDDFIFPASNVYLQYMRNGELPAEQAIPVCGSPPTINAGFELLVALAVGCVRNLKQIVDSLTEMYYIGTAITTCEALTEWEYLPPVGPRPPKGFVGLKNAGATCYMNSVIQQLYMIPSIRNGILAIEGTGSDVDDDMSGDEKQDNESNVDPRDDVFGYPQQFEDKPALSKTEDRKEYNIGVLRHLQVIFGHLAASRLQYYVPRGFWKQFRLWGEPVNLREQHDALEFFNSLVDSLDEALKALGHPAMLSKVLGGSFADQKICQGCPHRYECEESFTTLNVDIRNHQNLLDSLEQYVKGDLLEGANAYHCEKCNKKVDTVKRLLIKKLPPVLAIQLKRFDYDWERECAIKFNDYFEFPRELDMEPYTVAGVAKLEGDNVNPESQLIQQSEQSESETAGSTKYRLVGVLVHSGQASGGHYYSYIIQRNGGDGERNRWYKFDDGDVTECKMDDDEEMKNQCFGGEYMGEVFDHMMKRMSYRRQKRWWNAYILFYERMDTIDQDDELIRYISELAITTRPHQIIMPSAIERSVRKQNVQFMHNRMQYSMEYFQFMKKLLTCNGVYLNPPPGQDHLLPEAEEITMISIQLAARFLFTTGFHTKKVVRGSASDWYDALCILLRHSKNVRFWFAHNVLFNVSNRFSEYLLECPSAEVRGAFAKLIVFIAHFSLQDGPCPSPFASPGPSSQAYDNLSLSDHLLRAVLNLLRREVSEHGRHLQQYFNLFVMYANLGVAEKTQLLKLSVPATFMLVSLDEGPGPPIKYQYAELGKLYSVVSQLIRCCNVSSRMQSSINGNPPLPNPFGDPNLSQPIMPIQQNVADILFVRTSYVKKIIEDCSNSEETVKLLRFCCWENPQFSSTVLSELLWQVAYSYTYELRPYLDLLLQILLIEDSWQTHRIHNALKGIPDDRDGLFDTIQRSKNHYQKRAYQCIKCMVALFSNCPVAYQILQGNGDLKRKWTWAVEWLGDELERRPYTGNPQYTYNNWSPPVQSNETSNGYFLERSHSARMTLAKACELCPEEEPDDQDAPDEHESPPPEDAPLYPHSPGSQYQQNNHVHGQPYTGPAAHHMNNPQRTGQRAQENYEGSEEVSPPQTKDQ
How it was run: as §1

UniProt O00487 = molecular target: UniProt O00487
Chain of UniProt O00487 (O00487 whole entry): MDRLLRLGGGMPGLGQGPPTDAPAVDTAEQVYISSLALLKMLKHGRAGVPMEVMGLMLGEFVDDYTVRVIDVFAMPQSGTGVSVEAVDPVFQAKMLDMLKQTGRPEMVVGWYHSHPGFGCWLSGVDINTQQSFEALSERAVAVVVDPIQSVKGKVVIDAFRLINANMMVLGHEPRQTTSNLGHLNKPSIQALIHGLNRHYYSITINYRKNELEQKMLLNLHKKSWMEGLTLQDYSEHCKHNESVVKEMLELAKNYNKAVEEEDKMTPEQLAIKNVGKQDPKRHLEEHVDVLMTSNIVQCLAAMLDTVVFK
How it was run: as §1

Measured: log2 ratio of Biotin-Ahx-Ub-VS probe labelling

CCC(NC(=O)CCl)c1ccc(Cl)cc1 (stereo not given)
inactive: USP42 0.358 | USP46 -0.00255 | USP47 -0.558 | USP48 -0.293 | USP5 0.0661 | USP54 0.671 | USP7 -0.195 | USP8 -0.0586 | USP9X -0.112 | UniProt O00487 0.0429
